Assay results: PubChem BioAssay AID1159580 (chemical genetic matrix, 2015)
In all, about 5,500 compounds went through this assay and about 2,000 (36%) were called active. Inconclusive results (about 18%) are left out. Cut-off read from the data, not from the text of the source: active = normalized growth mostly below about 0.91 (no sharp cut-off); inconclusive = no clear call, values can overlap the other calls; inactive = mostly above about 0.92. The list shows a part of the results.

Assay: chemical genetic growth profiling, strain panel (AID 1159580);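 note: tested at 20 µM; growth read once vehicle control cultures reached saturation at 30 °C; 1 = growth at the plate median or of vehicle wells; lower values mean less growth of the strain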
Conditions: growth OD

Measured: normalized growth

Nc1ccc(S(=O)(=O)Nc2cnc3ccccc3n2)cc1
inactive: S. cerevisiae deletion strains, locus YJR075W, strain HOC1, stronger effect = lower value 0.982 | S. cerevisiae deletion strains, locus YKL009W, strain mrt4, stronger effect = lower value 0.971 | S. cerevisiae deletion strains, locus YKL068W, stronger effect = lower value 0.985 | S. cerevisiae deletion strains, locus YKL085W, strain MDH1 (second series), stronger effect = lower value 0.98 | S. cerevisiae deletion strains, locus YKL085W, strain MDH1, stronger effect = lower value 0.98 | S. cerevisiae deletion strains, locus YKL160W, strain elf1, stronger effect = lower value 1.01 | S. cerevisiae deletion strains, locus YKL190W, strain CNB1, stronger effect = lower value 0.976 | S. cerevisiae deletion strains, locus YKR001C, strain vps1, stronger effect = lower value 0.969 | S. cerevisiae deletion strains, locus YKR026C, strain gcn3, stronger effect = lower value 1.02 | S. cerevisiae deletion strains, locus YKR091W, strain srl3, stronger effect = lower value 1.01 | S. cerevisiae deletion strains, locus YLL001W, strain dnm1, stronger effect = lower value 1.02 | S. cerevisiae deletion strains, locus YLL026W, stronger effect = lower value 1.01 | S. cerevisiae deletion strains, locus YLL041C, strain sdh2, stronger effect = lower value 1 | S. cerevisiae deletion strains, locus YLR027C, strain aat2, stronger effect = lower value 1.01 | S. cerevisiae deletion strains, locus YLR039C, strain RIC1, stronger effect = lower value 0.959 | S. cerevisiae deletion strains, locus YLR058C, strain SHM2, stronger effect = lower value 0.971 | S. cerevisiae deletion strains, locus YLR102C, strain apc9, stronger effect = lower value 0.992 | S. cerevisiae deletion strains, locus YLR113W, strain HOG1, stronger effect = lower value 0.967 | S. cerevisiae deletion strains, locus YLR221C, strain rsa3, stronger effect = lower value 0.995 | S. cerevisiae deletion strains, locus YLR258W, strain gsy2, stronger effect = lower value 1.01 | S. cerevisiae deletion strains, locus YLR262C, strain YPT6 (second series), stronger effect = lower value 1.02 | S. cerevisiae deletion strains, locus YLR262C, strain YPT6, stronger effect = lower value 0.964 | S. cerevisiae deletion strains, locus YLR268W, strain sec22, stronger effect = lower value 0.904 | S. cerevisiae deletion strains, locus YLR320W, strain mms22, stronger effect = lower value 1.01 | S. cerevisiae deletion strains, locus YLR330W, strain CHS5, stronger effect = lower value 0.995 | S. cerevisiae deletion strains, locus YLR342W, strain FKS1 (second series), stronger effect = lower value 1.02 | S. cerevisiae deletion strains, locus YLR342W, strain FKS1, stronger effect = lower value 1.01 | S. cerevisiae deletion strains, locus YLR357W, strain rsc2, stronger effect = lower value 0.995 | S. cerevisiae deletion strains, locus YLR370C, strain arc18, stronger effect = lower value 1.03 | S. cerevisiae deletion strains, locus YLR371W, strain rom2, stronger effect = lower value 0.984 | S. cerevisiae deletion strains, locus YLR384C, strain iki3, stronger effect = lower value 1.01 | S. cerevisiae deletion strains, locus YLR418C, strain cdc73, stronger effect = lower value 0.979 | S. cerevisiae deletion strains, locus YML016C, strain PPZ1, stronger effect = lower value 0.996 | S. cerevisiae deletion strains, locus YML032C, strain rad52, stronger effect = lower value 0.979 | S. cerevisiae deletion strains, locus YML120C, strain ndi1, stronger effect = lower value 1.02 | S. cerevisiae deletion strains, locus YML124C, strain tub3, stronger effect = lower value 0.978 | S. cerevisiae deletion strains, locus YMR058W, strain fet3, stronger effect = lower value 1.02 | S. cerevisiae deletion strains, locus YMR078C, strain ctf18, stronger effect = lower value 0.974 | S. cerevisiae deletion strains, locus YMR125W, strain sto1, stronger effect = lower value 1.03 | S. cerevisiae deletion strains, locus YMR129W, stronger effect = lower value 1.02 | S. cerevisiae deletion strains, locus YMR205C, strain PFK2, stronger effect = lower value 1.02 | S. cerevisiae deletion strains, locus YMR223W, strain ubp8, stronger effect = lower value 1 | S. cerevisiae deletion strains, locus YMR231W, strain pep5, stronger effect = lower value 1.01 | S. cerevisiae deletion strains, locus YMR263W, strain SAP30, stronger effect = lower value 0.978 | S. cerevisiae deletion strains, locus YMR307W, strain GAS1, stronger effect = lower value 1.1 | S. cerevisiae deletion strains, locus YNL067W, strain RPL9B, stronger effect = lower value 0.977 | S. cerevisiae deletion strains, locus YNL071W, strain lat1, stronger effect = lower value 1.02 | S. cerevisiae deletion strains, locus YNL153C, strain GIM3, stronger effect = lower value 0.962 | S. cerevisiae deletion strains, locus YNL183C, strain NPR1, stronger effect = lower value 0.921 | S. cerevisiae deletion strains, locus YNL209W, strain ssb2, stronger effect = lower value 1.02 | S. cerevisiae deletion strains, locus YNL233W, strain BNI4, stronger effect = lower value 0.984 | S. cerevisiae deletion strains, locus YNL248C, strain rpa49, stronger effect = lower value 1.02 | S. cerevisiae deletion strains, locus YNL250W, strain rad50, stronger effect = lower value 0.98 | S. cerevisiae deletion strains, locus YNL271C, strain bni1, stronger effect = lower value 0.985 | S. cerevisiae deletion strains, locus YNL298W, strain CLA4, stronger effect = lower value 0.988 | S. cerevisiae deletion strains, locus YNL307C, strain MCK1, stronger effect = lower value 0.983 | S. cerevisiae deletion strains, locus YNL322C, strain KRE1 (second series), stronger effect = lower value 0.997 | S. cerevisiae deletion strains, locus YNL322C, strain KRE1, stronger effect = lower value 0.992 | S. cerevisiae deletion strains, locus YNR049C, strain mso1, stronger effect = lower value 1.01 | S. cerevisiae deletion strains, locus YNR052C, strain pop2, stronger effect = lower value 0.987 | S. cerevisiae deletion strains, locus YOL006C, strain TOP1, stronger effect = lower value 0.997 | S. cerevisiae deletion strains, locus YOL012C, strain htz1 1.64 | S. cerevisiae deletion strains, locus YOL147C, strain pex11, stronger effect = lower value 0.988 | S. cerevisiae deletion strains, locus YOR001W, strain rrp6, stronger effect = lower value 1.02 | S. cerevisiae deletion strains, locus YOR061W, strain CKA2, stronger effect = lower value 0.961 | S. cerevisiae deletion strains, locus YOR069W, strain VPS5, stronger effect = lower value 0.995 | S. cerevisiae deletion strains, locus YOR070C, strain gyp1, stronger effect = lower value 1.01 | S. cerevisiae deletion strains, locus YOR080W, strain dia2, stronger effect = lower value 1.02 | S. cerevisiae deletion strains, locus YOR083W, strain WHI5, stronger effect = lower value 0.99 | S. cerevisiae deletion strains, locus YOR106W, strain vam3, stronger effect = lower value 1.03 | S. cerevisiae deletion strains, locus YOR136W, strain idh2, stronger effect = lower value 0.98 | S. cerevisiae deletion strains, locus YOR144C, strain elg1, stronger effect = lower value 0.977 | S. cerevisiae deletion strains, locus YOR184W, strain ser1, stronger effect = lower value 0.98 | S. cerevisiae deletion strains, locus YOR231W, strain MKK1, stronger effect = lower value 0.975 | S. cerevisiae deletion strains, locus YOR265W, strain rbl2, stronger effect = lower value 1.01 | S. cerevisiae deletion strains, locus YOR270C, strain vph1, stronger effect = lower value 1.02 | S. cerevisiae deletion strains, locus YOR290C, strain snf2, stronger effect = lower value 0.998 | S. cerevisiae deletion strains, locus YOR316C, strain cot1, stronger effect = lower value 0.969 | S. cerevisiae deletion strains, locus YPL051W, strain arl3, stronger effect = lower value 1 | S. cerevisiae deletion strains, locus YPL055C, strain LGE1, stronger effect = lower value 0.94 | S. cerevisiae deletion strains, locus YPL078C, strain atp4, stronger effect = lower value 1.02 | S. cerevisiae deletion strains, locus YPL106C, strain sse1, stronger effect = lower value 1.03 | S. cerevisiae deletion strains, locus YPL240C, strain hsp82, stronger effect = lower value 1.02 | S. cerevisiae deletion strains, locus YPL256C, strain CLN2, stronger effect = lower value 0.96 | S. cerevisiae deletion strains, locus YPR119W, strain clb2, stronger effect = lower value 0.986 | S. cerevisiae deletion strains, locus YPR141C, strain kar3, stronger effect = lower value 0.972 | S. cerevisiae deletion strains, locus YPR163C, strain tif3, stronger effect = lower value 0.989 | S. cerevisiae deletion strains, locus YPR167C, strain met16, stronger effect = lower value 0.987 | S. cerevisiae deletion strains, strain wtn01, stronger effect = lower value 0.991 | S. cerevisiae strains, strain wild type, stronger effect = lower value 0.986
